According to PubChem BioAssay (EPA / NIEHS):
Records with an inconclusive call do not appear. Calls of active or inactive are those of the source. The calls were made as follows, unless noted: active = hit-call score of the fitted dose curve at least 0.9, where 1 is the maximum; inconclusive = response in the unintended direction; inactive = score below 0.9.

Assays:
[1] = read-out: UDP glucuronosyltransferase (UGT1A6), UGT1A6 (gene 54578); experiment: LTEA_HepaRG_UGT1A6: Life Technologies and Expression Analysis (LTEA) Assay for UDP glucuronosyltransferase (UGT1A6) using HepaRG (AID 2283539; active = hit-call score of the fitted dose curve at least 0.9, where 1 is the maximum; inactive = score below 0.9); conditions: mRNA level, 48 h; actives raise or lower the signal
Outline: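 HepaRG, 48 h post-plating switch to serum-free induction medium; chemical 48 h, 100 uM top, half-log x8, duplicate, 0.5% DMSO. Phenobarbital 1mM induction control. UGT1A6 mRNA by TaqMan qRT-PCR; gain/loss fit vs DMSO.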

[2] = read-out: X-box binding protein 1 (XBP1), XBP1 (gene 7494); experiment: LTEA_HepaRG_XBP1: Life Technologies and Expression Analysis (LTEA) Assay for X-box binding protein 1 (XBP1) using HepaRG (AID 2283540; active = hit-call score of the fitted dose curve at least 0.9, where 1 is the maximum; inactive = score below 0.9); conditions: mRNA level, 48 h; actives raise or lower the signal
Outline: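 Transcript levels of XBP1, measured by qRT-PCR and normalised to three housekeeping genes, were fitted bidirectionally relative to 0.5% DMSO controls. Human HepaRG cells received eight-point half-log dilutions from 100 uM for 48 h.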

[3] = LTEA_HepaRG_LDH_cytotoxicity: Cytotoxicity Assessment in the Life Technologies and Expression Analysis (LTEA) Assay (AID 2283563)
Outline: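 Cells were thawed and plated for 48 h. Medium was then replaced with serum-free induction medium. Chemicals (8 half-log points, maximum 100 uM, 0.5% DMSO) were added in duplicate for 48 h, after which spent medium was assayed for LDH.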

[4] = Tanguay_ZF_120hpf_MORT_legacy: (Legacy) Oregon State University Tanguay Lab 120 Hour Post-fertilization zebrafish Assay for Mortality (AID 2283633)
Outline: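 5D WT zebrafish, chorion removed 4 hpf; 1 embryo/well from 6 hpf; static exposure to 120 hpf, 28C, dark, sealed. Final DMSO 0.64%. Readout: binary mortality, brightfield, 24 + 120 hpf; DMSO as negative control.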

[5] = Tanguay_ZF_120hpf_YSE_legacy: (Legacy) Oregon State University Tanguay Lab 120 Hour Post-fertilization zebrafish Assay for Yolk Sac Edema (AID 2283634)
Outline: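 Dechorionate (pronase, 4 hpf) → place one 6 hpf embryo per well → static compound exposure, sealed and foil-covered, 28C, to 120 hpf → record yolk sac edema as present or absent. Final DMSO 0.64%.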

[6] = Tanguay_ZF_120hpf_AXIS_legacy: (Legacy) Oregon State University Tanguay Lab 120 Hour Post-fertilization zebrafish Assay for Body Axis Malformation (AID 2283635)
Outline: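 Chorion is removed with pronase at 4 hpf, then single 6 hpf embryos are dosed (final DMSO 0.64%) and held statically at 28C in sealed, foil-covered plates. At 120 hpf body axis malformation is recorded as present or absent.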

[7] = Tanguay_ZF_120hpf_EYE_legacy: (Legacy) Oregon State University Tanguay Lab 120 Hour Post-fertilization zebrafish Assay for Eye Malformation (AID 2283636)
Outline: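 Binary brightfield scoring of eye defects at 120 hpf after static exposure from 6 hpf of single pronase-dechorionated wild-type embryos (28C, 0.64% DMSO). Non-mortality endpoints omitted where embryos died; fit vs DMSO.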

[8] = Tanguay_ZF_120hpf_SNOU_legacy: (Legacy) Oregon State University Tanguay Lab 120 Hour Post-fertilization zebrafish Assay for Snout Malformation (AID 2283637)
Outline: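 Binary snout-malformation call at 120 hpf in wild-type 5D embryos, chorion removed by pronase, under static exposure from 6 hpf at 28C (0.64% DMSO). Embryos dying by 24 or 120 hpf excluded.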

[9] = Tanguay_ZF_120hpf_JAW_legacy: (Legacy) Oregon State University Tanguay Lab 120 Hour Post-fertilization zebrafish Assay for Jaw Malformation (AID 2283638)
Outline: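 Steps: dechorionate 4 hpf embryos (pronase); plate 1/well at 6 hpf; add test chemical, 0.64% DMSO final; seal, cover, hold at 28C statically to 120 hpf; score jaw defect presence/absence microscopically. Dead embryos not scored.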

[10] = Tanguay_ZF_120hpf_OTIC_legacy: (Legacy) Oregon State University Tanguay Lab 120 Hour Post-fertilization zebrafish Assay for Otic Vesicle Malformation (AID 2283639)
Outline: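 Binary scoring of otic vesicle defects at 120 hpf in zebrafish (Tropical 5D) held under static exposure at 28C, sealed and shaded, with final DMSO 0.64%. Embryos dying by 24 or 120 hpf excluded; fitted positively against DMSO.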

[11] = Tanguay_ZF_120hpf_PE_legacy: (Legacy) Oregon State University Tanguay Lab 120 Hour Post-fertilization zebrafish Assay for Pericardial Edema (AID 2283640)
Outline: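 Embryos from wild-type 5D adults were staged, then dosed in 0.64% DMSO. They were kept sealed in the dark at 28C until 120 hpf. Pericardial edema was then recorded as present or absent.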

[12] = Tanguay_ZF_120hpf_BRAI_legacy: (Legacy) Oregon State University Tanguay Lab 120 Hour Post-fertilization zebrafish Assay for Brain Malformation (AID 2283641)
Outline: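 Wild-type 5D larvae, static waterborne exposure to 120 hpf, 28C, 0.64% v/v DMSO. Brightfield scoring of brain defects, binary; dead embryos excluded. Positive ctrl 5uM trimethyltin chloride.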

[13] = Tanguay_ZF_120hpf_SOMI_legacy: (Legacy) Oregon State University Tanguay Lab 120 Hour Post-fertilization zebrafish Assay for Somite Malformation (AID 2283647)
Outline: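 Read-out: presence or absence of somite malformation in 120 hpf larvae, gain-of-signal relative to DMSO baseline. Embryos lacked chorion (pronase, 4 hpf) and were exposed statically from 6 hpf at 28C; dead larvae not scored.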

[14] = Tanguay_ZF_120hpf_PFIN_legacy: (Legacy) Oregon State University Tanguay Lab 120 Hour Post-fertilization zebrafish Assay for Pectoral Fin Malformation (AID 2283648);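 also: each larva judged yes or no for fin defect by brightfield with dead larvae skipped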
Outline: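 Pectoral fin malformation was recorded as a binary endpoint at 120 hpf in wild-type Tropical 5D larvae, which had been dechorionated and exposed statically from 6 hpf at 28C in 0.64% DMSO. Dead embryos were excluded.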

[15] = Tanguay_ZF_120hpf_CFIN_legacy: (Legacy) Oregon State University Tanguay Lab 120 Hour Post-fertilization zebrafish Assay for Caudal Fin Malformation (AID 2283649)
Outline: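 Binary presence or absence of caudal fin malformation at 120 hpf, read by brightfield microscopy, with DMSO as baseline. Larvae came from 5D wild-type embryos exposed statically from 6 hpf at 28C after pronase dechorionation.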

[16] = Tanguay_ZF_120hpf_SWIM_legacy: (Legacy) Oregon State University Tanguay Lab 120 Hour Post-fertilization zebrafish Assay for Swim Bladder Malformation (AID 2283654);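 also: swim bladder malformation in each larva scored yes or no under brightfield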
Outline: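 Scoring is binary for swim bladder defects at 120 hpf, by brightfield inspection of zebrafish larvae. Embryos were exposed singly from 6 hpf after pronase dechorionation, at 28C with 0.64% DMSO; mortality excluded scoring.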

[17] = Tanguay_ZF_120hpf_TRUN_legacy: (Legacy) Oregon State University Tanguay Lab 120 Hour Post-fertilization zebrafish Assay for Truncated Body (AID 2283655)
Outline: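 Truncated body is recorded as a binary endpoint at 120 hpf by brightfield imaging of wild-type 5D larvae. Exposure runs statically from 6 hpf at 28C with 0.64% DMSO; embryos dying earlier are not scored.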

[18] = Tanguay_ZF_120hpf_NC_legacy: (Legacy) Oregon State University Tanguay Lab 120 Hour Post-fertilization zebrafish Assay for Notochord and Tail Malformation (AID 2283656)
Outline: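 Binary scoring of notochord distortion by brightfield microscopy; embryos dying were not scored. Wild-type Tropical 5D embryos, chorion removed, exposed singly and statically from 6 to 120 hpf, 28C, sealed, 0.64% DMSO.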

[19] = Tanguay_ZF_120hpf_TR_legacy: (Legacy) Oregon State University Tanguay Lab 120 Hour Post-fertilization zebrafish Assay for Touch Response (AID 2283667)
Outline: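 Binary touch-response endpoint in larvae at 120 hpf after static waterborne exposure from embryo stage (28°C, 0.64% DMSO vehicle, 5 uM trimethyltin chloride as positive control); embryos dead at 24 or 120 hpf excluded; fitted as gain versus DMSO.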

[20] = Tanguay_ZF_120hpf_ActivityScore_legacy: (Legacy) Oregon State University Tanguay Lab 120 Hour Post-fertilization zebrafish Assay Score for Activity (AID 2283742);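 as to AC50: dechorionated Tropical 5D wild-type zebrafish embryos held singly per well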
Outline: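 Binary scoring of mortality and morphology by brightfield at 24 and 120 hpf, summarised into one activity score from 18 components relative to DMSO. Wild-type Tropical 5D zebrafish, chorion removed at 4 hpf, static exposure 6–120 hpf, 28 °C.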

Measured: AC50

O=C(CCl)c1ccccc1
active: [20] 1450 nM
inactive: [1] | [2] | [3] | [4] | [5] | [6] | [7] | [8] | [9] | [10] | [11] | [12] | [13] | [14] | [15] | [16] | [17] | [18] | [19]

N#CCCCCC#N
inactive: [1] | [2] | [3] | [4] | [5] | [6] | [7] | [8] | [9] | [10] | [11] | [12] | [13] | [14] | [15] | [16] | [17] | [18] | [19] | [20]

O=[N+]([O-])c1ccc(Cl)cc1
inactive: [1] | [2] | [3] | [4] | [5] | [6] | [7] | [8] | [9] | [10] | [11] | [12] | [13] | [14] | [15] | [16] | [17] | [18] | [19] | [20]
